Screening data (PubChem)
An excerpt weighted towards active compounds, which were near 11% of everything screened.
Pf growth 96h: inhibits malaria parasite growth, 96 h. P. falciparum luciferase reporter growth, 96 h. Potency, µM (doses to about 28.7 µM), for the others: top-dose activity change, negative = inhibition, most hits filed as inhibitors. 320,000 tested, 6.9% active. AID 504834
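Delayed-death screen, second-generation endpoint: infected erythrocytes, 2% hematocrit, 0.05% parasitemia final; 96 hours at 37 C, 5% CO2; luciferase detection reagent; luminescence decrease equals reduced growth.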
AmpC no deterg: AmpC beta-lactamase inhibition without detergent; P00811; AmpC nitrocefin hydrolysis, absorbance 480 nm, 0.0001% Triton; Potency, µM (series often up to 57.1 µM), for the others: at the top dose activity change, negative = inhibition, most hits filed as inhibitors; 330,000 tested, 0.52% active; AID 485341;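 note: plate controls were no compound for no effect and no enzyme for full effect; nearly all actives have a fitted effect of over 20% in size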
Target sequence (P00811 whole entry, looked up): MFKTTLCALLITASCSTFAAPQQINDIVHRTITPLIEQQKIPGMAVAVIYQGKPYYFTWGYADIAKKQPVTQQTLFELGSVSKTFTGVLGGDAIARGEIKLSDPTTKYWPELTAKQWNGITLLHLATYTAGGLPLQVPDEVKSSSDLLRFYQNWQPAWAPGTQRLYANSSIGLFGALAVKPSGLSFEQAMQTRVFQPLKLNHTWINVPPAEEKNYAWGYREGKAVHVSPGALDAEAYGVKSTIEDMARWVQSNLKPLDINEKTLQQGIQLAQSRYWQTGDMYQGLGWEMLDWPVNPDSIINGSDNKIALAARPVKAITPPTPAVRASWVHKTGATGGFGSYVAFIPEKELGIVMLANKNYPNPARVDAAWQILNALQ
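20 mM phosphate pH 7.0 + 0.01% (detergent screen) or 0.0001% Triton X-100; 5.3 nM AmpC reagent; cpd preinc 15 min RT; nitrocefin (800 uM stock) to start; A480 q20 s × 4 min; Activity was normalised to no-enzyme and no-compound control wells.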
Pf growth 48h: P. falciparum growth inhibition at 48 hours (one generation); 310,000 tested, 5.9% active; AID 504832; Potency, µM (highest dose often 28.7 µM), without a hit: at the highest dose activity change, negative = inhibition, usual class: inhibitors; P. falciparum luciferase growth in erythrocytes, 48 h
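Read-out is firefly luciferase luminescence from an integrated reporter in P. falciparum, so falling signal marks reduced parasite growth. Infected erythrocytes were at 2% hematocrit and 0.1% parasitemia (final) in Albumax-supplemented RPMI 1640.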
HCV inhibitor: HCV inhibition; Potency, µM (series often up to 41.8 µM), without a hit: at the top dose activity change, negative = inhibition, actives largely listed as inhibitors; AID 651820; 340,000 tested, 3.4% active; Huh7.5.1 HCVcc-Cre infection, luciferase reporter, 44 h
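Antiviral activity was scored by luciferase reporter output from cells infected with HCVcc-Cre (~0.5 moi) in presence of compound, 44 h infection period, cells seeded 1,000/well 4 h prior.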
AmpC detergent: inhibitors of E. coli AmpC beta-lactamase with detergent; 370,000 tested, 0.041% active; Potency, µM (titrated, usually from 114 µM), for inactives: at the top dose activity change, negative = inhibition, most hits filed as inhibitors; AID 485294; AmpC hydrolysis of nitrocefin, absorbance 480 nm, 0.01% Triton; P00811;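 note: 0% = no-compound wells and -100% = no-enzyme wells; nearly all actives have a fitted effect of over 25% in size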
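AmpC (5.3 nM in the dispensed reagent) in 20 mM phosphate pH 7.0 with 0.01% (detergent screen) or 0.0001% Triton X-100 was preincubated with compounds for 15 min at room temperature. Nitrocefin was then added from an 800 uM solution, and hydrolysis was followed at 480 nm.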
AMA1 RON2 block: inhibitors of Plasmodium falciparum AMA1-RON2 interaction | AlphaScreen AMA1-biotinylated RON2 peptide binding | Potency, µM (top dose mostly 58.2 µM), without a hit: at the highest dose activity change, negative = inhibition, actives largely listed as inhibitors | 360,000 tested, 0.2% active | AID 720542;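 note: 0% = vehicle wells and -100% = peptide control; nearly all actives have a fitted effect of over 45% in size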
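AMA1 (3D7) with his tag at 25 nM final met compounds first, then biotinylated RON2 peptide at 25 nM; detection used donor plus acceptor beads, 10 µg/mL apiece, read by AlphaScreen after 30 min at room temperature.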
Starred values were filed as active, the others as inactive; u = inconclusive; x = no result shown; [ ] = another dose, or the depositor's remark. Calls come from the whole dose curve; as a rule, active = well fitted curve in the direction sought with a large enough effect; inconclusive = small, poorly fitted or top-dose-only effect, or another doubt; inactive = no such curve, though single readings can be large; an effect the other way counts as inactive or inconclusive. Unless noted, % is set by controls: 0 for no effect and ±100 for the full control effect; potency is the fitted concentration of half-maximal effect.

SMILES	Pf growth 96h	AmpC no deterg	Pf growth 48h	HCV inhibitor	AmpC detergent	AMA1 RON2 block
COc1ccccc1CNC(=O)c1ccc(NC2=NC3CS(=O)(=O)CC3S2)cc1 (stereo unspecified)	11.7µM*	-23.5%	14.1%	12.3%	1.3%	2.1%
COCCCNC(=O)c1ccc(Cn2c(=O)c3ccccc3n(Cc3c(C)cc(C)cc3C)c2=O)cc1	x	x	x	x	2.0%	x
COc1ccc(N(C)C(=S)Nc2ccc3nc(C)c(C)nc3c2)cc1	2.33µM*	7.8%	36.5%	11.9%	-1.4%	11.5%
O=S(=O)(c1ccccc1Cl)N1CCC(O)(c2ccc3c(c2)OCO3)CC1	2.94µM*	-38.2%	6.2%	-4.1%	u	-6.7%
COc1cc(/C=c2\s/c(=C\C(=O)C(C)(C)C)[nH]c2=O)cc(OC)c1OC	u	130.3%	u	u	1.5%	29.2%
Cc1cc2c(cc1C)C(c1ccccc1OC(C)C)CC(=O)N2 (stereo unspecified)	u	-17.7%	u	8.91µM*	6.0%	-7.2%
Cc1ccc(N2C(=O)CC(c3ccccc3F)C3=C2COC3=O)cc1Cl (stereo unspecified)	x	x	x	x	-1.5%	x
CCCCN(C)CCNC(=O)Cn1ncc2c3ccccc3n(CCC)c2c1=O	x	x	x	x	-2.3%	x
Cc1ccc(NC(=O)c2cc3c(s2)CCCC3)cc1S(=O)(=O)Nc1ccccc1Cl	-23.2%	-40.9%	18.7%	u	1.2%	-8.0%
O=C(O)CC1CCC(=C(Cl)Cl)C1 (stereo unspecified)	11.7µM*	-4.7%	-1.1%	-0.5%	u	-2.4%
CN(CC(=O)NCc1ccccn1)S(=O)(=O)c1ccccc1	11.5%	-6.5%	1.3%	5.1%	-0.2%	9.7%
CCOCCc1nn2c(=O)cc(COC(=O)c3cccc(C)c3)nc2s1	x	x	x	x	16.2%	x
Cc1cc2c(NC3CCCCC3)ncnc2s1	-18.6%	-19.8%	-15.5%	10µM*	u	-2.5%
COc1cccc(C(=O)NN=C2CCCC2)c1	u	-28.9%	18.4%	6.6%	u	30.9%
O=C(Nc1ccccc1)c1nn(-c2ccccc2)c(=O)cc1C(F)(F)F	u	-15.8%	30.6%	u	4.5%	-0.2%
CC(OC(=O)c1ccccc1NS(=O)(=O)c1cccc(C(F)(F)F)c1)C(=O)N(C)Cc1ccccc1 (stereo unspecified)	10.4µM*	-4.3%	u	u	5.2%	-13.0%
O=S(=O)(c1ccccc1Cl)N1CCCC1c1nc(-c2ccc(Cl)cc2)no1 (stereo unspecified)	21.3%	0.316µM*	0.3%	10µM*	-3.4%	13.1%
CCN(CC)c1ccc(CNc2nc3ccccc3n2CCN2CCCCC2)cc1	5.9%	-4.6%[2.29 µM]	u	11.2µM*	-12.9%	u
CCNS(=O)(=O)c1ccc(CCC(=O)O)cc1	32.6%	-8.2%	11.6%	10µM*	-11.4%	-3.7%
CC1CCCCN1c1ncnc2ccccc12 (stereo unspecified)	11.4%	-32.6%	x	u	3.3%	0.0%
C[N+]1(C)CCC(=C2c3ccccc3CC(=O)c3sccc32)CC1	u	25.9%	u	-17.5%	10.1%	-3.1%
COc1ccc(OC)c(CNC(=O)c2ccc(NC(=O)c3nsc4ccccc34)cc2)c1	x	x	x	x	1.0%	x
